Results taken from PubChem BioAssay (NCATS).
Results filed as inconclusive are left out. Values without a mark were called inactive. Activity calls are given as the source filed them. Calls follow the shape of the dose curve; as a rule, active = well fitted inhibition curve with a large enough effect; inconclusive = small, poorly fitted or top-dose-only effect; inactive = flat fitted curve, though single readings scatter.

target: Calcium and integrin-binding protein 1 (Homo sapiens) (UniProt Q99828); assay: Primary qHTS for Identification of Calcium Integrin Binding Protein 1 (CIB1) Competitor (AID 1508620); conditions: CIB1-GST / FITC-alphaIIb peptide fluorescence polarization; series mostly up to 114 µM; activity change, negative = inhibition: at the top concentration; also: top concentration of the series differs between compounds
In short: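 Fluorescence polarization competition: GST-tagged CIB1 (1 uM final) preincubated with compound 15 min at room temperature, then FITC-labelled alphaIIb peptide (100 nM final) added. After 15 min at room temperature, polarization read at Ex 480/Em 540.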
% is scaled to controls: 0 for no effect and ±100 for the full control effect.

Sequence of Calcium and integrin-binding protein 1 (Homo sapiens) (Q99828 whole entry, looked up): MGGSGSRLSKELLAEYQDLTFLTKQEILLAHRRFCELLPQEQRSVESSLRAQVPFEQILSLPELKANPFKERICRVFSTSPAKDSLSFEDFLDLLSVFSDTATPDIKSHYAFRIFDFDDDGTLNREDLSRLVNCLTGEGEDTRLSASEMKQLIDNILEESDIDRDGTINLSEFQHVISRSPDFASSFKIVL

Row | Compound | activity change, negative = inhibition [%] | Potency
1 | Cc1ccccc1C(=O)N1CCc2cc(-n3cc(NC(=O)Cc4ccccc4)cn3)ccc21 | 2.64 | 
2 | O=C1CCCC2=C1C(c1[nH]ncc1Cl)N=C(Nc1nc3ccccc3s1)N2 (stereo not given) | 0.541 | 
3 | Cc1cnc(-c2ccccc2C(C)C)nc1NCC1CCN(c2cccnc2)C1 (stereo not given) | 2.78 | 
4 | Cc1cc(C)nc(NC(=S)N2CCN(c3cc(Cl)c(Cl)cc3Cl)CC2)c1 | -8.14 | 
5 | Cc1ccc(NS(=O)(=O)c2cc3c(cc2N2CCCC2)NC(=O)CC3)cc1C | -9.69 | 
6 | O=C1c2ccccc2C(=O)N1Cc1cccnc1 | -0.263 | 
7 | Cc1cc(C)nc(NC(=S)N2CCN(c3ccc(F)c(Cl)c3)CC2)c1 | -14.2 | 
8 | Fc1cc(Nc2nc(-c3ccncc3)nc3ccccc23)ccc1-c1ccnc(C(F)(F)F)c1 | 8.08 | 
9 | CC(=O)Nc1ccc(CNc2ncnc3ccc(-c4c(C)noc4C)cc23)cc1 | 1.71 | 
10 | Cc1nnc(CN(C)c2ncnc3ccc(-c4ccc5c(c4)OCO5)cc23)o1 | -6.68 | 
11 | O=S1(=O)N=C(Oc2ccc3ccccc3c2)c2ccccc21 | -11.1 | 
12 | COc1ccc(NC(=O)C(OC(=O)CNC(=O)c2ccccc2)c2ccccc2)cc1Cl (stereo not given) | -3.06 | 
13 | O=C1CCCC2=C1C(c1[nH]ncc1Cl)NC(=S)N2 (stereo not given) | -4.97 | 
14 | CCOc1ccc(C(=O)Nc2ccc(-c3nn[nH]n3)cc2)cc1[N+](=O)[O-] | -15.1 | 
15 | COc1ccc(C2=Nn3c(nnc3-c3ccccc3OC)SC2)c(OC)c1 | -3.3 | 
16 | Cn1c2ccsc2c2ncn(Cc3ccccc3F)c(=O)c21 | 1.06 | 
17 | CCOC(=O)CCC(=O)Nc1ncnc2c1C(c1ccccc1)c1c(ccc3ccccc13)O2 (stereo not given) | 2.76 | 
18 | Cc1ccsc1CNc1ncnc2ccc(-c3c(C)noc3C)cc12 | 0.78 | 
19 | Cc1cccc(-n2cnc3cc(C(=O)N4CCC(Cc5ccccc5)CC4)ccc32)c1 | -6.76 | 
20 | CC(C)(C)OC(=O)N1CCN(c2ccc(NCc3occc3-c3ccc(C#N)cc3)cc2)CC1 | -8.68 | 

Row | Compound | activity change, negative = inhibition [%] | Potency
21 | Fc1ccc(Nc2nc(-c3ccnc(C(F)(F)F)c3)nc3ccccc23)cc1F | 0.738 | 
22 | CCNC(=O)c1ccc(-c2ccc3ncnc(NCc4nc(C)cs4)c3c2)o1 | -16 | 
23 | CCOC(=O)c1ccc(-n2cnc3cc(C(=O)N4CCCCC4)ccc32)cc1 | 2.92 | 
24 | COc1ccc(-c2nnc3n2N=C(c2c(OC)cccc2OC)CS3)cc1 | 0.483 | 
25 | Cc1ccnc(NC(=S)N2CCN(c3ccc(O)cc3)CC2)c1 | -25.3 | 
26 | O=S(=O)(NC1CCCC(NS(=O)(=O)c2c(F)cccc2F)C1)c1ccc2c(c1)OCCO2 (stereo not given) | -1.73 | 
27 | Cc1cc(NC(=O)c2ccc([S+](=O)([O-])NCc3ccc(Cl)c(Cl)c3)cc2)no1 | -0.528 | 
28 | Oc1cc(-c2ccc(N3CCCCC3)nc2)cc2cccnc12 | -3.03 | 
29 | COc1cccc(C2=Nn3c(nnc3-c3cccc(OC)c3)SC2)c1 | 3.08 | 
30 | CC(=O)Nc1sc2c(c1-c1nc3ccccc3s1)CN(C(C)C)C2 |  | inactive
31 | Cc1ccc(-c2ccc(=O)n(CC(=O)N(C)[C@@H](C)c3ccccc3)n2)cc1 | -4.83 | 
32 | COc1ccc(C2Nc3ccccc3C(=O)N2Cc2ccco2)cc1COc1ccccc1C (stereo not given) | -4.54 | 
33 | O=S1(=O)Nc2c(ccc3cccnc23)-c2ccccc21 | -12.3 | 
34 | O=C(Nc1ccc(Cl)c(Cl)c1)N1CCN(c2ccncc2)CC1 | 0.613 | 
35 | CC1=C(C(=O)Nc2ccccc2)C(c2ccccc2Br)N=C(Nc2nc3ccccc3o2)N1 (stereo not given) | -0.072 | 
36 | CC(C)(C)c1ccc(C[C@H](C(=O)O)N2C(=O)c3ccc(C(=O)O)cc3C2=O)cc1 | 1.88 | 
37 | O=C(Nc1ccc2c(c1)CCC2)Nc1nnc(-c2ccncc2)s1 | 0.762 | 
38 | O=C(OCC#CCSc1nnc(-c2cccc3ccccc23)o1)c1cccc(F)c1 | 3.27 | 
39 | Cc1cc(NC(=O)Nc2nnc(C3CCCCC3)s2)ccc1Cl | 1.31 | 
40 | COc1cccc(Nc2nn3c(=O)c4ccccc4nc3s2)c1 | 4.13 | 
